Hits are enriched below; roughly 2.2% of the tested compounds scored in any of these assays.
LGR2 inh: blocks bursicon-induced cAMP signaling via Drosophila LGR2 | AID 720647 | HEK293 LGR2, CRE-luciferase, bursicon-stimulated, 4 h | hit rate 0.35% among 380,000 | inhibition, % at 9.99 µM;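 active = drop in luminescence signal, shown as inhibition above about 50% in the replicate tests, limit read from the data, passing the limit was not always enough; inconclusive = probably only some replicates passing the limit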;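 also: agonist challenge used bursicon conditioned medium at about half maximal strength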
EWS-Fli inh: EWS/Fli transcriptional activity inhibition; A673 NR0B1-luciferase reporter, viability-normalised; inhibition, % at 12.6 µM; hit rate 0.67% among 350,000;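 active = mean inhibition of at least 50% after viability correction, with every replicate also passing that limit; inconclusive = mean reaches 50% but only one of two replicates passes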;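 also: firefly luciferase signal divided by Alamar Blue viability fluorescence both relative to DMSO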
PAX8 reporter: inhibitors of PAX8 transcriptional activity in RMG-I cells | inhibition, % at 12.6 µM | hit rate 1.2% among 360,000 | RMG-I TPO-luciferase reporter, SteadyGlo, 24 h;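 active = mean replicate inhibition at least 60% with every replicate also reaching 60%; inconclusive = only one of the two criteria is met; inactive = mean below 60% and not all replicates reaching 60%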;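 also: luciferase light reporting Pax8 driven TPO promoter activity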
Shn3 inh set2: reduces Shn3 3'UTR luciferase signal in osteoblasts. Clone20 osteoblast Shn3 3'UTR firefly luciferase, 24 h. inhibition, % at 12.5 µM. hit rate 0.52% among 360,000. AID 588674;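 active = mean inhibition of at least 75% with every replicate also reaching 75%; inconclusive = mean inhibition at least 75% but some replicate below; inactive = mean inhibition below 75%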
MITF TRPM1 inh: inhibitors of MITF-driven TRPM1 promoter in melanoma cells; inhibition, % at 12.5 µM; hit rate 0.83% among 330,000; SK-MEL-5 TRPM1 promoter luciferase, 24 h; AID 488899;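 active = mean inhibition across replicates of 60% or more, whatever share of single replicates reaches that level; inconclusive = some that reach 60%, reason not given; inactive = mean inhibition across replicates below 60%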
LMP1 NFkB inh: Epstein-Barr LMP1 NF-kappaB reporter inhibition; LMP1-induced NF-kappaB luciferase reporter cells, luminescence; inhibition, % at 12.5 µM; hit rate 0.69% among 350,000; in the data active = inhibition above about 41%; inconclusive = no clear call, values can overlap the other calls
Each line names hits and unclear results; the compound was inactive in the other large screens.

CCCCCN1C(=O)c2cc(OC)ccc2[C@@]2(C(=O)OCC)Cc3cc(Cl)ccc3[C@@H]12	LGR2 inh 67, EWS-Fli inh 57 (no result: Shn3 inh set2, MITF TRPM1 inh, LMP1 NFkB inh)
O=C(Cc1cccnc1)N1CCCCN2[C@H](CO)[C@H](c3ccc(/C=C/c4ccccc4)cc3)[C@@H]2C1	none (no result: Shn3 inh set2, MITF TRPM1 inh, LMP1 NFkB inh)
O=C(Cc1ccccn1)N1CCCCN2[C@H](C1)[C@@H](c1ccc(-c3ccccc3)cc1)[C@@H]2CO	none (no result: Shn3 inh set2, MITF TRPM1 inh, LMP1 NFkB inh)
CCOC(=O)[C@]12Cc3cc(OC)ccc3[C@H]1N(C1CCCCC1)C(=O)c1ccccc12	LGR2 inh 50, EWS-Fli inh 57, PAX8 reporter 76 (no result: Shn3 inh set2, MITF TRPM1 inh, LMP1 NFkB inh)
Oc1ccc2c3c1O[C@H]1c4[nH]c5c(c4CC4(O)C(C2)N(CC2CC2)CCC314)CC1(O)[C@H]2Cc3ccc(O)c4c3[C@@]1(CCN2CC1CC1)C5O4 (some centres not stated)	none (no result: PAX8 reporter, Shn3 inh set2, MITF TRPM1 inh, LMP1 NFkB inh)
O=C(O)c1nn(Cc2ccc(Cl)cc2Cl)c2ccccc12	LGR2 inh 63
O=C1/C(=C/c2ccccc2)C[C@@]2(O)[C@H]3Cc4ccc(O)c5c4[C@@]2(CCN3CC2CC2)C1O5 (some centres not stated)	Shn3 inh set2 95, MITF TRPM1 inh 109 (no result: LGR2 inh, EWS-Fli inh, PAX8 reporter)
CCOC(=O)[C@]12Cc3cc(Cl)ccc3[C@H]1N(C(C)C)C(=O)c1ccccc12	LGR2 inh 73, PAX8 reporter 86 (no result: Shn3 inh set2, MITF TRPM1 inh, LMP1 NFkB inh)
CC=Cc1ccc2n(c1=O)C[C@H]1[C@H](CO)[C@@H](C(=O)OC)[C@@H]2N1CC1CCCCC1 (mixture of isomers)	none (no result: Shn3 inh set2, MITF TRPM1 inh, LMP1 NFkB inh)
COc1cc2c3cc1Oc1c(OC)c(OC)cc4c1[C@H](Cc1ccc(cc1)Oc1cc(ccc1O)C[C@H]3N(C)CC2)N(C)CC4	MITF TRPM1 inh 80 (no result: LGR2 inh)
Cc1ccc(-c2cc(-c3ccc(C)cc3)[n+](C)o2)cc1	PAX8 reporter inconclusive, MITF TRPM1 inh 63 (no result: EWS-Fli inh)
O=c1[nH]c(CN2CC=C(c3ccccc3)CC2)nc2scc(-c3ccccc3)c12	none
O=C(Cc1ccccn1)N1CCCCN2[C@H](CO)[C@@H](c3ccc(-c4ccccc4F)cc3)[C@H]2C1	none (no result: Shn3 inh set2, MITF TRPM1 inh, LMP1 NFkB inh)
O=C(Cc1ccccn1)N1CCCCN2[C@H](CO)[C@H](c3ccc(-c4ccc(F)cc4)cc3)[C@H]2C1	none (no result: Shn3 inh set2, MITF TRPM1 inh, LMP1 NFkB inh)
O=C(Cc1ccccn1)N1CCCCN2[C@@H](CO)[C@@H](c3ccc(-c4ccccc4F)cc3)[C@@H]2C1	PAX8 reporter 99 (no result: Shn3 inh set2, MITF TRPM1 inh, LMP1 NFkB inh)
O=C(Cc1ccccn1)N1CCCCN2[C@@H](CO)[C@H](c3ccc(-c4ccccc4F)cc3)[C@@H]2C1	PAX8 reporter 67 (no result: Shn3 inh set2, MITF TRPM1 inh, LMP1 NFkB inh)
O=c1[nH]c(CN2CC=C(c3ccccc3)CC2)nc2cc(C(F)(F)F)ccc12	LMP1 NFkB inh 44 (no result: LGR2 inh, EWS-Fli inh, PAX8 reporter)
O=C(Cc1ccncc1)N1CCCCN2[C@@H](CO)[C@H](c3ccc(C#Cc4ccccc4F)cc3)[C@@H]2C1	none (no result: Shn3 inh set2, MITF TRPM1 inh, LMP1 NFkB inh)
CC1C(OC(=O)CCC(=O)NC(C)(C)CO)O[C@H]2OC3(C)CC[C@H]4[C@H](C)CCC1C24OO3 (some centres not stated)	PAX8 reporter 77
Cc1ccccc1-c1ccc([C@@H]2[C@@H](CO)N3CCCCN(C(=O)Cc4ccccn4)C[C@@H]23)cc1	none (no result: Shn3 inh set2, MITF TRPM1 inh, LMP1 NFkB inh)
O=C(Cc1ccccn1)N1CCCCN2[C@H](CO)[C@H](c3ccc(-c4ccccc4F)cc3)[C@H]2C1	none (no result: Shn3 inh set2, MITF TRPM1 inh, LMP1 NFkB inh)
COc1cc2c3c(c1OC)Oc1ccc(cc1)C[C@H]1c4c(cc(OC)c(OC)c4Oc4ccc(cc4)C[C@@H]3N(C)CC2)CCN1C	MITF TRPM1 inh 91
O=C(Cc1cccnc1)N1CCCCN2[C@H](C1)[C@H](c1ccc(/C=C/c3ccccc3)cc1)[C@@H]2CO	PAX8 reporter 81 (no result: Shn3 inh set2, MITF TRPM1 inh, LMP1 NFkB inh)
CCOC(=O)[C@]12Cc3cc(Cl)ccc3[C@H]1N(C)C(=O)c1ccccc12	none (no result: Shn3 inh set2, MITF TRPM1 inh, LMP1 NFkB inh)
Cc1cccc(S(=O)(=O)N2[C@@H]3Cn4c(ccc(-c5ccccc5)c4=O)[C@H]2[C@@H](C(=O)O)[C@@H]3CO)c1	none (no result: Shn3 inh set2, MITF TRPM1 inh, LMP1 NFkB inh)
COc1cc2c3cc1Oc1cc(ccc1O)C[C@@H]1c4c(cc(OC)c(O)c4Oc4ccc(cc4)C[C@H]3N(C)CC2)CCN1C	LMP1 NFkB inh 83
CCOC(=O)[C@]12Cc3cc(OC)ccc3[C@H]1N(C)C(=O)c1ccccc12	none (no result: Shn3 inh set2, MITF TRPM1 inh, LMP1 NFkB inh)
CC(C)CC(NC(=O)CCCNC(=O)CCC(=O)OC1O[C@H]2OC3(C)CC[C@H]4[C@H](C)CCC(C1C)C24OO3)C(=O)O (some centres not stated)	PAX8 reporter 74

Source: PubChem
